Assay [1] in a line: resazurin metabolic signal in HepG2 cells – cell-based, resazurin fluorescence, 24 h, PK04 Diversity Set, profiling panel (AID 1172). Particulars: HepG2 viability, higher = more signal. (Alamar Blue is a resazurin reagent that responds to reducing activity.)
Assay [2] can be described thus: budding yeast growth changes without added modifier – OD600, strain BY4716, 24 h, basal condition, primary screen (AID 1173). The conditions noted are these: S. cerevisiae BY4716 growth, OD600, 24 h; higher = more signal, called active from +8 up or from −8 down.
Assay [3] is described as follows: viability profiling in MM1S myeloma cells – cell-based, resazurin fluorescence, basal, 24 h, PK04 Diversity Set, profiling panel (AID 1174).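 Also: MM1S multiple myeloma cell line.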 Particulars: higher = more signal, called active from +8 up or from −8 down.
The target of assay [4] is Dihydroorotate dehydrogenase (quinone), mitochondrial (Plasmodium falciparum (isolate 3D7)) (UniProt Q08210). The assay can be described thus: inhibition of P. falciparum DHODH – biochemical, C-terminal His tag, absorbance 600 nm, primary screen (AID 1175).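 Also: recombinant parasite enzyme with a five histidine tag at its C terminus.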 The conditions noted are these: PfDHODH enzyme, DCIP absorbance 600 nm; higher = more signal, called active from +8 up or from −8 down.
Sequence of Dihydroorotate dehydrogenase (quinone), mitochondrial (Plasmodium falciparum (isolate 3D7)) (Q08210 whole entry, looked up): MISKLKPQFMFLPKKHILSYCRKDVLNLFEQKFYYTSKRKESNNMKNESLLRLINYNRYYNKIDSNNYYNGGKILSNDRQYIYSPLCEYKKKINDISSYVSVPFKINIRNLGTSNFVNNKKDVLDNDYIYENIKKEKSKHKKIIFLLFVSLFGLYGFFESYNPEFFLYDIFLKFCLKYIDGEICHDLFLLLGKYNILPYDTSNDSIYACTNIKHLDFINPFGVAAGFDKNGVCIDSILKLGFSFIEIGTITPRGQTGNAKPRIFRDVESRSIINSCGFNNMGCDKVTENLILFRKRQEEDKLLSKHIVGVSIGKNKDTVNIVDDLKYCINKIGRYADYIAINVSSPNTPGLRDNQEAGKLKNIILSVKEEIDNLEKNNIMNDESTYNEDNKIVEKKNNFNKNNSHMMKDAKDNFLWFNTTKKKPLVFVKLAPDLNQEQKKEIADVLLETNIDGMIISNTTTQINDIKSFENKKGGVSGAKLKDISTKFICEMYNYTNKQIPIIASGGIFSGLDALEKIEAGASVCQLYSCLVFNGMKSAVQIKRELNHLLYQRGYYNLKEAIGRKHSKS

The nature of assay [5]: inhibition of PAO1 biofilm formation – strain PAO1, LB-PBS medium, absorbance 600 nm, primary screen (AID 1176). The conditions noted are these: P. aeruginosa PAO1 growth/biofilm, A600, 12 h; higher = more signal.
A short description of assay [6]: growth modulation of vineyard yeast isolate – strain RM11-1a, OD600, basal, 24 h, primary screen (AID 1177).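 Also: cultures grown under basal conditions with no added stressor.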 The conditions noted are these: S. cerevisiae RM11-1a growth, OD600, 24 h; higher = more signal, called active from +8 up or from −8 down.
Assay [7] in a line: growth of efflux-deficient E. coli DRC39 – strain DRC39, OD650, 24 h, E. coli filamentation inducers, primary screen (AID 1178).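 Also: growth measured as culture turbidity by optical density at 650 nm.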 Particulars: E. coli DRC39 acrAB, higher = more signal, called active from +8 up or from −8 down.
Assay [8] can be described thus: growth of efflux-deficient E. coli DRC39 – strain DRC39, OD650, 48 h, E. coli filamentation inducers, primary screen (AID 1179).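 Also: screen aims at cell division blockers that make cells filament.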 The conditions noted are these: E. coli DRC39 delta-acrAB growth, higher = more signal, called active from +8 up or from −8 down.
A short description of assay [9]: viability profiling in RPMI8226 myeloma cells – cell-based, resazurin fluorescence, basal, 24 h, PK04 Diversity Set, profiling panel (AID 1180).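 Also: RPMI8826 multiple myeloma cell line at 5000 cells per well.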 Particulars: higher = more signal.
In assay [10] the target is E3 ubiquitin-protein ligase XIAP (Homo sapiens) (UniProt P98170). The assay can be described thus: small molecules binding XIAP protein – biophysical, small-molecule microarray, fluorescence 635 nm, primary screen (AID 1181).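 Also: score merges 667 nm emission and signal to noise over triplicate slides.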 The conditions noted are these: higher = more signal.
Sequence of E3 ubiquitin-protein ligase XIAP (Homo sapiens) (P98170 whole entry, looked up, the tested form may be a part): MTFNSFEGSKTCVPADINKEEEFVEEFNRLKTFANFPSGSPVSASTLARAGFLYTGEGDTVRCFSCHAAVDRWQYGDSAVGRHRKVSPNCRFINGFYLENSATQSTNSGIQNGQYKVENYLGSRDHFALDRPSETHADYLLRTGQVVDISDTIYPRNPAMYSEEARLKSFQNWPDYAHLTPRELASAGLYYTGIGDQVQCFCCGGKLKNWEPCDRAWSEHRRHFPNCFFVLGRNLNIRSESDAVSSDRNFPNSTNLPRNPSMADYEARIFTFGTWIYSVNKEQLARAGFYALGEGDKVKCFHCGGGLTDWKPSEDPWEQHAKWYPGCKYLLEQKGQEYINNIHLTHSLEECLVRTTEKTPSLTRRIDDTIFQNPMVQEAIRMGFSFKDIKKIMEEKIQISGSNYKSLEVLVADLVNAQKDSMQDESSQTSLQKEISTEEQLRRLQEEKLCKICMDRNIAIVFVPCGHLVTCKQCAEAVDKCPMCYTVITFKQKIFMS
Assay [11] relates to XIP peptide (Xip251-270) binding. The assay can be described thus: XIP fragment 251-270 binding compounds – biochemical, small-molecule microarray, fluorescence 635/667 nm, 0.1 µg/mL protein, primary screen (AID 1182). Particulars: fluorescent protein binding, 635 nm, higher = more signal, called active from +8 up or from −8 down.
In another assay the test system is XIP peptide (Xip251-270). The assay can be described thus: compounds binding XIP fragment 251-270 – biochemical, small-molecule microarray, fluorescence 635/667 nm, 0.5 µg/mL protein, primary screen (AID 1183). The conditions noted are these: fluorescence 635 nm, higher = more signal.
A short description of assay [12]: blood-stage malaria parasite viability loss – strain 3D7, DAPI fluorescence, 100 nL, primary screen (AID 1184).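 Also: parasites grown inside human red blood cells in medium with human serum.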 The conditions noted are these: P. falciparum 3D7 growth, 3 d, higher = more signal.
Assay [13] has as its target Homeobox protein Hox-A13 (Mus musculus) (UniProt Q62424). The assay can be described thus: disruptors of Hoxa13 oligonucleotide interaction – biochemical, fluorescence polarization, labeled oligonucleotide, primary screen (AID 1185). Particulars: Hoxa13:DNA binding, 15 min, higher = more signal, called active from +8 up or from −8 down.
Assay [14] in a line: blockers of DNA damage checkpoint Chk1 activation – imaging, HeLa, hydroxyurea, phospho-Chk1 antibody, percent positive cells, primary screen (AID 1186). The conditions noted are these: hydroxyurea-induced phospho-Chk1 immunofluorescence imaging, higher = more signal.
Assay [15] in a line: blockers of DNA damage checkpoint Chk1 activation – imaging, HeLa, hydroxyurea, phospho-Chk1 nuclear intensity, primary screen (AID 1187). Particulars: hydroxyurea-induced phospho-Chk1 immunofluorescence imaging, higher = more signal.

Each structure is given as a SMILES string. Calls of active or inactive are those of the source. Unless noted, no rule for the calls is given here.

Sequence of Homeobox protein Hox-A13 (Mus musculus) (Q62424 whole entry, looked up): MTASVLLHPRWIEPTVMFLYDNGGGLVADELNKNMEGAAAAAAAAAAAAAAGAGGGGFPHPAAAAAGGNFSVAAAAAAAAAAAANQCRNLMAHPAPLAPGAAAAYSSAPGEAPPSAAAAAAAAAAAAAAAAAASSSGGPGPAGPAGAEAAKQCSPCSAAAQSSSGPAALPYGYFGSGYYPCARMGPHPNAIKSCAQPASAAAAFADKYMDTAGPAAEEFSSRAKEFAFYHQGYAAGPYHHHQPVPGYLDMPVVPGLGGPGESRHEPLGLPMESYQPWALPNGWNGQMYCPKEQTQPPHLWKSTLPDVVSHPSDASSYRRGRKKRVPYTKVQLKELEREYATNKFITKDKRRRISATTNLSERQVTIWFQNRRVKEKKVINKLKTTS

For the compound `Cc1ccc(S[C@]2(C(=O)NC(C)C)CC(=O)N(Cc3ccccc3Cl)[C@@H]2c2ccc(CO)cc2)cc1`, the z-score in [1] is -0.167; in [2], -0.624 (inactive); in assay [3], -0.514 (inactive); in assay [5], 1.52 (inactive); in [6], 0.343 (inactive); in assay [7], -0.332 (inactive). The z-score in [8] is -0.963 (inactive); in assay [9] it was 0.351; in assay [12], -1.49; in assay [13], -3.73 (inactive); in assay [14], -0.0383 (inactive); in [15] it was -0.0912 (inactive). Also, the composite z-score in assay [4] is -0.674 (inactive); in assay [10], -0.0072; in assay [11], 0.73 (inactive); with XIP peptide (Xip251-270), -0.11.

`COc1ccc(CCNC(=O)[C@@]2(Cc3ccccc3I)c3ccccc3C(=O)N(Cc3ccccc3Cl)[C@H]2c2ccc(CO)cc2)cc1`: the z-score in [1] was -0.0135; in [2] it was -0.564 (inactive); in assay [3] it was 0.0755 (inactive); in [5], 0.751 (inactive); in [6], -0.377 (inactive); in [7] it was -0.432 (inactive). Moreover, the z-score in [8] is -0.638 (inactive); in assay [9], -0.978; in assay [12], -1.23; in [13], -3.36 (inactive); in assay [14], 0.207 (inactive); in assay [15], -0.304 (inactive). Moreover, the composite z-score in assay [4] is -0.902 (inactive); in [10] it was 0.262; in assay [11], 0.71 (inactive); with XIP peptide (Xip251-270), 0.765.

Turning to `CCCNC(=O)[C@@]1(C)c2ccccc2C(=O)N(Cc2ccccc2)[C@H]1c1ccc(CO)cc1`, the z-score in [1] was -0.0367; in assay [2] it was -0.312 (inactive); in assay [3], 0.435 (inactive); in assay [5], -0.0065 (inactive); in assay [6], -0.637 (inactive); in assay [7], 0.503 (inactive). Also, the z-score is -0.105 (inactive) in assay [8]; 1.67 in assay [9]; -0.804 in assay [12]; -1.91 (inactive) in assay [13]; -0.558 (inactive) in assay [14]; -0.579 (inactive) in [15]. For the same compound, the composite z-score was -0.0373 (inactive) in [4], -0.0701 in [10], 0.952 (inactive) in assay [11] and 0.355 with XIP peptide (Xip251-270).

With `C=CCNC(=O)[C@H]1[C@@H]2C(=O)O[C@@H](c3ccccc3)[C@@H](c3ccccc3)N2[C@@H](c2ccc(OCCO)cc2)[C@]12C(=O)N(C(=O)OCCOC)c1ccc(C#Cc3ccc(OC)cc3)cc12`, the z-score in assay [1] is -1.14; in assay [2], 0.583 (inactive); in assay [3], 0.476 (inactive); in [5], 2.11 (inactive); in assay [6], 2.22 (inactive); in [7], 1.07 (inactive). Also, the z-score is 0.941 (inactive) in assay [8]; 0.637 in assay [9]; -2.38 in assay [12]; 4.25 (inactive) in [13]; -0.499 (inactive) in assay [14]; -0.744 (inactive) in assay [15]. Also, the composite z-score was -2.05 (inactive) in assay [4], -0.0344 in assay [10], 0.0294 (inactive) in [11] and 0.719 in the assay on XIP peptide (Xip251-270).

Turning to `COCC1C2CC[C@H]3C(OCc4ccc(OC)cc4)OC[C@]4(C)[C@H]3C2=C(CN4C(=O)OC(C)(C)C)[C@H](C)C1COC` (some centres not stated), the z-score was -0.819 in assay [1]; -0.316 (inactive) in assay [2]; -0.79 (inactive) in [3]; 0.796 (inactive) in assay [5]; -0.688 (inactive) in [6]; -0.705 (inactive) in assay [7]. Further, the z-score in [8] was 0.286 (inactive); in assay [9], -0.723; in assay [12], -0.821; in assay [13] it was -4.09 (inactive); in assay [14], -0.615 (inactive); in assay [15], -0.719 (inactive). In addition, the composite z-score in assay [4] was -0.566 (inactive); in assay [10], 0.441; in assay [11], -0.272 (inactive); with XIP peptide (Xip251-270), 0.682.

`CC(C)CNC(=O)[C@@]1(C)c2ccccc2C(=O)N(Cc2cc(C(F)(F)F)cc(C(F)(F)F)c2)[C@H]1c1ccc(CO)cc1`: the z-score in assay [1] was -0.402; in [2], 0.145 (inactive); in [3], -0.47 (inactive); in assay [5], -0.0933 (inactive); in assay [6] it was -0.46 (inactive); in [7] it was 0.162 (inactive). Also, the z-score is 0.644 (inactive) in [8]; 0.364 in assay [9]; -0.607 in assay [12]; -2.63 (inactive) in assay [13]; 0.0613 (inactive) in assay [14]; 0.447 (inactive) in [15]. Besides, the composite z-score in [4] was 0.24 (inactive); in [10] it was -0.206; in assay [11], -0.337 (inactive); in the assay on XIP peptide (Xip251-270), 0.145.

Consider `CN(C)CCCNC(=O)[C@@H]1c2ccccc2C(=O)N(C2CCCCC2)[C@H]1c1ccc(CO)cc1`, for which the z-score in [1] is 0.848; in assay [2], -0.737 (inactive); in [3], 0.749 (inactive); in [5], 0.0714 (inactive); in [6], 0.409 (inactive); in [7] it was -0.101 (inactive). The z-score in [8] is 0.515 (inactive); in [9], 0.988; in [12], -1.99; in assay [13], 1.8 (inactive); in assay [14] it was 0.208 (inactive); in assay [15], 0.393 (inactive). The composite z-score in assay [4] was -0.151 (inactive); in assay [10], -0.157; in [11], 2.33 (inactive); in the assay on XIP peptide (Xip251-270), 0.834.
